Experimental data from the supplement of paper PMC10849652.
Of roughly 8,800 targets only a part is listed; those with a hit were picked by preference. About 0.5% of all pairs of compound and target were hits.

How the values were obtained:
Assay in all cases: log2 fold change, soluble protein after heating vs DMSO (PISA); higher = thermal stabilisation; K562 lysate, 10 uM; active = over 0.2 and 3.5 SD of the protein, either way, in both replicates (recomputed)
ibrutinib = compound: C=CC(=O)N1CCC[C@@H](n2nc(-c3ccc(Oc4ccccc4)cc3)c3c(N)ncnc32)C1 [ibrutinib]
How it was run: (§1)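 Thermal stability, expressed as log-two fold change relative to solvent controls, is given from duplicates. Crude K562 extract in PBS pH 7.4 with 1 mM MgCl2, at 1 mg/mL protein, was treated with 10 μM compound for 30 min and heated in aliquots for 3 min across 48°C-58°C. After pooling, adjustment to 0.5% NP-40 at 4°C and centrifugation at 21,000xg for 90 min, supernatant protein was measured by TMTpro 16plex LC-MS/MS with channel sums equalised.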

[1] = compound: CC(=O)c1cnc2ccc(-c3cc(Cl)c(O)c(Cl)c3)nc2c1N[C@H]1CC[C@H](CN(C)C)CC1
How it was run: as §1

ralimetinib = compound: CC(C)(C)Cn1c(N)nc2ccc(-c3[nH]c(C(C)(C)C)nc3-c3ccc(F)cc3)nc21 [ralimetinib]
How it was run: as §1

[2] = compound: CC(C)(O)CC(=O)NCCn1ccc2ncnc(Nc3ccc(Oc4cccc(C(F)(F)F)c4)c(Cl)c3)c21
How it was run: as §1

[3] = compound: CC(C)C1=C2N=C(C=C(N2N=C1)NCC3=CC=CC=C3)NCCCCCCN
How it was run: as §1

[4] = compound: CC1=C(C(CC(=O)N1)C2=CC=C(C=C2)C(F)(F)F)C(=O)NC3=C(C=C4C(=C3)C=NN4)F
How it was run: as §1

[5] = compound: CC1=C(C2=C(C=C1)C(=O)C3=CC=CC=C3N2CCCN)C
How it was run: as §1

[6] = compound: CC1=C(C=C(C=C1)NC(=O)C2=CC(=CC=C2)C(C)(C)C#N)NC3=CC4=C(C=C3)N=CN(C4=O)C
How it was run: as §1

[7] = compound: CC1=C(C=C(C=C1)NC(=O)C2=CC(=CC=C2)N(C)C)NC(=O)C3=CC=C(C=C3)O
How it was run: as §1

[8] = compound: CC1=CC=C(C=C1)SC2=C3C=C(SC3=CN=C2)C(=O)N
How it was run: as §1

vemurafenib = compound: CCCS(=O)(=O)Nc1ccc(F)c(C(=O)c2c[nH]c3ncc(-c4ccc(Cl)cc4)cc23)c1F [vemurafenib]
How it was run: as §1

[9] = compound: CCCS(=O)(=O)Nc1ccc(F)c(C(=O)c2c[nH]c3ncc(Cl)cc23)c1F
How it was run: as §1

barasertib = compound: CCN(CCCOc1ccc2c(Nc3cc(CC(=O)Nc4cccc(F)c4)[nH]n3)ncnc2c1)CCOP(=O)(O)O [barasertib]
How it was run: as §1

[10] = compound: CC[C@@H]1C(=O)N(C)c2cnc(Nc3ccc(C(=O)NC4CCN(C)CC4)cc3OC)nc2N1C1CCCC1
How it was run: as §1

volasertib = compound: CC[C@@H]1C(=O)N(C)c2cnc(Nc3ccc(C(=O)N[C@H]4CC[C@H](N5CCN(CC6CC6)CC5)CC4)cc3OC)nc2N1C(C)C [volasertib]
How it was run: as §1

[11] = compound: CCn1c(C(=O)N(C2CC2)C2CC2)cc2c3c(ncn3C)c(Nc3cc(C)n(C)n3)nc21
How it was run: as §1

[12] = compound: CCn1cc(-c2ccnc3[nH]c(-c4cccc(CN(C)C)c4)cc23)c(-c2ccc(NC(=O)N(C)C)cc2)n1
How it was run: as §1

[13] = compound: CN1CCC(CNc2ccc3ncc(-c4cccc(OC(F)(F)F)c4)n3n2)CC1
How it was run: as §1

saracatinib = compound: CN1CCN(CCOc2cc(OC3CCOCC3)c3c(Nc4c(Cl)ccc5c4OCO5)ncnc3c2)CC1 [saracatinib]
How it was run: as §1

sotrastaurin = compound: CN1CCN(c2nc(C3=C(c4c[nH]c5ccccc45)C(=O)NC3=O)c3ccccc3n2)CC1 [sotrastaurin]
How it was run: as §1

Measured: log2 fold change

AK4 (UniProt P27144)
inactive: ibrutinib 0.06 | [1] -0.019 | ralimetinib -0.036 | [2] -0.016 | [3] -0.008 | [4] 0.021 | [5] -0.005 | [6] 0.012 | [7] 0.022 | [8] -0.017 | vemurafenib -0.068 | [9] 0.018 | barasertib 0.11 | [10] -0.057 | volasertib -0.024 | [11] 0.023 | [12] -0.036 | [13] -0.002 | saracatinib -0.016 | sotrastaurin 0.05

ABCD3 (UniProt P28288)
UniProt P28288, sequence (P28288 whole entry, looked up): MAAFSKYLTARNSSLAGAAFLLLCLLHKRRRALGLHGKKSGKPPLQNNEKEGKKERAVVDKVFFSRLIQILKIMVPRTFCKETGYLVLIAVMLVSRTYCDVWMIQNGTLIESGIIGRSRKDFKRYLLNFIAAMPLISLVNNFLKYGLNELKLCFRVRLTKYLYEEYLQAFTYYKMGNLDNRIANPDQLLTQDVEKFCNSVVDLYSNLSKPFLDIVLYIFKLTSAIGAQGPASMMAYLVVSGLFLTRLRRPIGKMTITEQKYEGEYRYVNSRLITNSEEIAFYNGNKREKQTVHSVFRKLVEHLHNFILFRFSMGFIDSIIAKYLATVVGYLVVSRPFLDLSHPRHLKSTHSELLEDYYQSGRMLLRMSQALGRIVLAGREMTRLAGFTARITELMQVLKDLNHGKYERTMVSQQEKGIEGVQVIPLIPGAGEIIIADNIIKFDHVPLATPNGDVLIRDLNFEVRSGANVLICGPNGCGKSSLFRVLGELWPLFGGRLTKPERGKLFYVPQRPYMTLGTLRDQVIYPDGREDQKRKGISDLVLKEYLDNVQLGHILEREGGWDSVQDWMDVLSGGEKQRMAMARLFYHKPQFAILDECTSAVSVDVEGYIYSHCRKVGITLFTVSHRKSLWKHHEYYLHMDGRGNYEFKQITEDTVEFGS
inactive: ibrutinib -0.035 | [1] -0.083 | ralimetinib -0.067 | [2] 0.064 | [3] 0.185 | [4] 0.01 | [5] -0.096 | [6] -0.028 | [7] -0.073 | [8] -0.031 | vemurafenib 0.078 | [9] 0.058 | barasertib 0.053 | [10] -0.077 | volasertib -0.029 | [11] -0.07 | [12] -0.054 | [13] 0.044 | saracatinib -0.071 | sotrastaurin 0.073

ADAR isoform 4 (UniProt P55265)
inactive: ibrutinib 0.152 | [1] -0.025 | ralimetinib 0.029 | [2] -0.019 | [3] -0.03 | [4] 0.018 | [5] 0.016 | [6] -0.002 | [7] 0.015 | [8] -0.021 | vemurafenib 0.077 | [9] 0.051 | barasertib 0.061 | [10] 0.011 | volasertib 0.003 | [11] 0.025 | [12] -0.001 | [13] -0.049 | saracatinib 0.04 | sotrastaurin 0.032

ANKRD27 (UniProt Q96NW4)
UniProt Q96NW4, sequence (Q96NW4 whole entry, looked up): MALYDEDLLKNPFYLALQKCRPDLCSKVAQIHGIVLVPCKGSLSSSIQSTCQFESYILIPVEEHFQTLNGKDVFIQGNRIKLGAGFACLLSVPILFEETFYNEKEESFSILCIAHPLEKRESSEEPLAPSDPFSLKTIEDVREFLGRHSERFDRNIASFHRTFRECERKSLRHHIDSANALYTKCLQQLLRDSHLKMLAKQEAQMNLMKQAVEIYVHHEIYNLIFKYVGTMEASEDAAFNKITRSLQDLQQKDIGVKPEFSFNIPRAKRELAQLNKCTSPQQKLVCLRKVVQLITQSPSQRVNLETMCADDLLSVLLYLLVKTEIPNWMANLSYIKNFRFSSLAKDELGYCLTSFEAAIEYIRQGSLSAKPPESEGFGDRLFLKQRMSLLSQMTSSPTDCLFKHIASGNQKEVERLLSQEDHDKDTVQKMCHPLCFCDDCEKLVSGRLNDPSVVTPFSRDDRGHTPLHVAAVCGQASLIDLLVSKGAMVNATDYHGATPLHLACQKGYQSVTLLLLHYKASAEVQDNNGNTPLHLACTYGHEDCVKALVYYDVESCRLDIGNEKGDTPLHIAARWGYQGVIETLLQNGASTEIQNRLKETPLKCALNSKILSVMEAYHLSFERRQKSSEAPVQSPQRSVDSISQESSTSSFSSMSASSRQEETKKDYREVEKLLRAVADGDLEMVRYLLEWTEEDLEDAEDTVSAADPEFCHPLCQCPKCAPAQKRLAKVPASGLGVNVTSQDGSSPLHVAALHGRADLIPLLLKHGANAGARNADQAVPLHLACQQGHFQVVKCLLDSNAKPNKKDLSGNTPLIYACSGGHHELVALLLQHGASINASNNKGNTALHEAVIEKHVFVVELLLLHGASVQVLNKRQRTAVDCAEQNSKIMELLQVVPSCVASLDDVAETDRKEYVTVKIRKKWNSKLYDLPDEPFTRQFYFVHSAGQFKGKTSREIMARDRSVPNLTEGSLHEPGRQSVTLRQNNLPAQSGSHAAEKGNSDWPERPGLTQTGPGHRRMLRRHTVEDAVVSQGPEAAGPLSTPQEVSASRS
inactive: ibrutinib 0.016 | [1] -0.003 | ralimetinib -0.028 | [2] -0.009 | [3] 0.032 | [4] 0.033 | [5] -0.014 | [6] 0.089 | [7] 0.013 | [8] -0.102 | vemurafenib -0.016 | [9] 0.006 | barasertib 0.043 | [10] 0.01 | volasertib -0.075 | [11] 0.001 | [12] -0.042 | [13] -0.073 | saracatinib 0.054 | sotrastaurin -0.002

ACADM isoform 2 (UniProt P11310)
UniProt P11310, sequence (P11310 whole entry, looked up): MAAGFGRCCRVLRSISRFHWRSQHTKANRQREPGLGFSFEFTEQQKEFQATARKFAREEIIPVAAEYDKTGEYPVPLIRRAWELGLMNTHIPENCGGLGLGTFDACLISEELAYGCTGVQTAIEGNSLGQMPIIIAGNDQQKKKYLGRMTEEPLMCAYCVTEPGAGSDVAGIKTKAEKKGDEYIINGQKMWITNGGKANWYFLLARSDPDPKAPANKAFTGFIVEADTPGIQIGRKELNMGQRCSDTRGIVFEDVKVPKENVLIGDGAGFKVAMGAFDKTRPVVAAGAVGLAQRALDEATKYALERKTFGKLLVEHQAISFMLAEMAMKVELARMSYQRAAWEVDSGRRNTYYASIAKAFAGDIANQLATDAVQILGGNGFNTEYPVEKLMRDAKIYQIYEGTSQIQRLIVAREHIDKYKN
inactive: ibrutinib 0.151 | [1] 0.026 | ralimetinib -0.015 | [2] -0.047 | [4] -0.041 | [5] -0.004 | [6] -0.055 | [7] -0.019 | [8] 0.046 | vemurafenib 0.02 | [9] -0.011 | barasertib 0.069 | [10] 0.001 | volasertib -0.062 | [11] -0.051 | [12] -0.031 | [13] -0.046 | saracatinib -0.023
active: [3] 0.396 | sotrastaurin 0.67

ANKRD52 (UniProt Q8NB46)
UniProt Q8NB46, sequence (Q8NB46 whole entry, looked up): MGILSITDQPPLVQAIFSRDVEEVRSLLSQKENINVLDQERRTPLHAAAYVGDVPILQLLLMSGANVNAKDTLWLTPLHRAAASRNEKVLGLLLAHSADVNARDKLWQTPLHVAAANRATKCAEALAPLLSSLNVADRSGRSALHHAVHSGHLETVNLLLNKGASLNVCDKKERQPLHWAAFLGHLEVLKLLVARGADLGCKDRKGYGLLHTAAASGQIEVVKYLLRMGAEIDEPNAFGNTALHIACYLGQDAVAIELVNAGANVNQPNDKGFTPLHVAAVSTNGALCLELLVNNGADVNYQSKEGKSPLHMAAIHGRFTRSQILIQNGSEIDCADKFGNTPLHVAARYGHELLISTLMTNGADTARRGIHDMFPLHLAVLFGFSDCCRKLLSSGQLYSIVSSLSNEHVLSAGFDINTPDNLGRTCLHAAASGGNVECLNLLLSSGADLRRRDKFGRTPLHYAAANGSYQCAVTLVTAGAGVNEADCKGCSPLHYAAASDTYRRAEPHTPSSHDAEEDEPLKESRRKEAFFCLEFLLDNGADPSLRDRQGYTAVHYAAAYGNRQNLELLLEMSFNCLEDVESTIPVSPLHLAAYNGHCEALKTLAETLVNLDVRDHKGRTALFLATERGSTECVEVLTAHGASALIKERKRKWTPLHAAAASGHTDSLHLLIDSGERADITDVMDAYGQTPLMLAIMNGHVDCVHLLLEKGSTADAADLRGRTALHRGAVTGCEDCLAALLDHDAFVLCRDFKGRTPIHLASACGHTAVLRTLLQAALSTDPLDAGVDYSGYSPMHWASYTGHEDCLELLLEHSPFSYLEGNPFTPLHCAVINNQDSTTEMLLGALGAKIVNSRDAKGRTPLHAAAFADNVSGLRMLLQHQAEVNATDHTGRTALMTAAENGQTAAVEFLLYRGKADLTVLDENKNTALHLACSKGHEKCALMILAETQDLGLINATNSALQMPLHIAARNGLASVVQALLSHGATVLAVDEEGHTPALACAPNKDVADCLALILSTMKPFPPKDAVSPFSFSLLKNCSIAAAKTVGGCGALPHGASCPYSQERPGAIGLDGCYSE
active: [8] -0.363
inactive: ibrutinib 0.01 | [1] -0.089 | ralimetinib -0.002 | [2] -0.025 | [3] 0.022 | [4] 0.007 | [5] -0.058 | [6] 0.011 | [7] 0.047 | vemurafenib -0.052 | [9] 0.032 | barasertib 0.029 | [10] -0.019 | volasertib 0.097 | [11] 0.063 | [12] 0.061 | [13] -0.015 | saracatinib -0.022 | sotrastaurin -0.008

AP4B1 (UniProt Q9Y6B7)
UniProt Q9Y6B7, sequence (Q9Y6B7 whole entry, looked up): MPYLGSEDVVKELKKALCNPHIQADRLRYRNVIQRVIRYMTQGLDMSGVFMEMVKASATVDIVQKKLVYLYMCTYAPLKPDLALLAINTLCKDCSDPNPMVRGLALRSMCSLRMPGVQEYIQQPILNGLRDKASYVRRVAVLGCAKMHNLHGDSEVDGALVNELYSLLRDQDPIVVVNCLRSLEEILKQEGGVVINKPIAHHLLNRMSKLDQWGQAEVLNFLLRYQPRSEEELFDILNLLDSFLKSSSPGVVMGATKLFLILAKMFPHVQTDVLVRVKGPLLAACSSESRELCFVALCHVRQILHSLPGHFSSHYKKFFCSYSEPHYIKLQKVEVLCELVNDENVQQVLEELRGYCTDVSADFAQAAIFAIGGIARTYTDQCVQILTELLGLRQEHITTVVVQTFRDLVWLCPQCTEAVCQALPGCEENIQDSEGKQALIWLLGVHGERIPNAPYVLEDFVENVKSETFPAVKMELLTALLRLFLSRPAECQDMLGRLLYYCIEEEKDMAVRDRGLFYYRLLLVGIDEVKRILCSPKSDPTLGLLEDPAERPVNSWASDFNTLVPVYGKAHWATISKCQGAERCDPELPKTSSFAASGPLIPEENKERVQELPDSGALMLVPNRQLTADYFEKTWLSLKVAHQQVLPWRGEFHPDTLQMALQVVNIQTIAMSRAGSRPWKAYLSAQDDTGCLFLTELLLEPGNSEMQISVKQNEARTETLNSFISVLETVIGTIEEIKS
inactive: ibrutinib -0.028 | [1] -0.048 | ralimetinib -0.044 | [2] 0 | [3] 0.034 | [4] 0.003 | [5] -0.027 | [6] -0.02 | [7] -0.041 | [8] -0.041 | vemurafenib 0.026 | [9] 0.087 | barasertib 0.028 | [10] -0.01 | volasertib -0.009 | [11] 0.011 | [12] -0.035 | [13] 0.02 | saracatinib 0.042 | sotrastaurin -0.027

AGPS (UniProt O00116)
inactive: ibrutinib 0.01 | [1] -0.004 | ralimetinib -0.013 | [2] -0.07 | [3] -0.065 | [4] 0.012 | [5] 0.025 | [6] -0.177 | [7] -0.005 | [8] -0.02 | vemurafenib 0.028 | [9] 0.008 | barasertib -0.021 | [10] 0.06 | volasertib 0.011 | [11] 0.025 | [12] -0.082 | [13] 0.012 | saracatinib -0.009 | sotrastaurin -0.016

ANP32E (UniProt Q9BTT0)
inactive: ibrutinib 0.03 | [1] -0.009 | ralimetinib -0.015 | [2] 0.001 | [3] 0.022 | [4] -0.051 | [5] -0.072 | [6] 0.011 | [7] -0.065 | [8] 0.063 | vemurafenib -0.012 | [9] 0.004 | barasertib -0.064 | [10] 0.059 | volasertib -0.001 | [11] -0.011 | [12] -0.058 | [13] 0.024 | saracatinib 0.028 | sotrastaurin -0.023

ALG8 (UniProt Q9BVK2)
inactive: ibrutinib 0.017 | [1] -0.013 | ralimetinib 0.013 | [2] 0.036 | [3] -0.028 | [4] -0.005 | [5] 0.054 | [6] 0.027 | [7] -0.011 | [8] -0.003 | vemurafenib -0.038 | [9] -0.013 | barasertib 0 | [10] -0.084 | volasertib 0.034 | [11] 0.045 | [13] 0.001 | saracatinib 0.005 | sotrastaurin 0.038
active: [12] -0.316

APOBEC3C (UniProt Q9NRW3)
UniProt Q9NRW3, sequence (Q9NRW3 whole entry, looked up): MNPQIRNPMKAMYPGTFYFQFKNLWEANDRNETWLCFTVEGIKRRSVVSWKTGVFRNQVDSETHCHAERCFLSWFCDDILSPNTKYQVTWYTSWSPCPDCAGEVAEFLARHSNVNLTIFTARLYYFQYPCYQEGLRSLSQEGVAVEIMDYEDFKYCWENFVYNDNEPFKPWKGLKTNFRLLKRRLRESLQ
inactive: ibrutinib -0.024 | [1] -0.047 | ralimetinib 0.005 | [2] -0.051 | [3] -0.01 | [4] 0 | [5] -0.025 | [6] 0.046 | [7] 0.019 | [8] -0.01 | vemurafenib -0.027 | [9] 0.021 | barasertib -0.006 | [10] 0.075 | volasertib -0.014 | [11] -0.081 | [12] -0.038 | [13] 0.034 | saracatinib 0.018 | sotrastaurin 0.114

APEX1 (UniProt P27695)
UniProt P27695, sequence (P27695 whole entry, looked up): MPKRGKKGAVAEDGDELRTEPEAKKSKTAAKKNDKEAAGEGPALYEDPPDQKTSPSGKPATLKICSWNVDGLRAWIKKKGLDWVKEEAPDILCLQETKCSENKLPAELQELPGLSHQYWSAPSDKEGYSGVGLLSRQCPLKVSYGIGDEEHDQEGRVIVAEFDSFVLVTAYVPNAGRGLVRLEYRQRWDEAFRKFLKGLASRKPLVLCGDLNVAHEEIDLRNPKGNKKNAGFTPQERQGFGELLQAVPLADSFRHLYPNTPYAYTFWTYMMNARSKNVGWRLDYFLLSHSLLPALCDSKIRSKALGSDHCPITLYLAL
inactive: ibrutinib 0.048 | [1] -0.001 | ralimetinib -0.014 | [2] 0.026 | [3] 0.006 | [4] 0.001 | [5] -0.02 | [6] -0.011 | [7] 0.01 | [8] 0.019 | vemurafenib 0.019 | [9] 0.017 | barasertib -0.027 | [10] -0.03 | volasertib -0.004 | [11] 0.043 | [13] -0.07 | saracatinib -0.001 | sotrastaurin 0.009
active: [12] 0.37

ARMC6 (UniProt Q6NXE6)
UniProt Q6NXE6, sequence (Q6NXE6 whole entry, looked up): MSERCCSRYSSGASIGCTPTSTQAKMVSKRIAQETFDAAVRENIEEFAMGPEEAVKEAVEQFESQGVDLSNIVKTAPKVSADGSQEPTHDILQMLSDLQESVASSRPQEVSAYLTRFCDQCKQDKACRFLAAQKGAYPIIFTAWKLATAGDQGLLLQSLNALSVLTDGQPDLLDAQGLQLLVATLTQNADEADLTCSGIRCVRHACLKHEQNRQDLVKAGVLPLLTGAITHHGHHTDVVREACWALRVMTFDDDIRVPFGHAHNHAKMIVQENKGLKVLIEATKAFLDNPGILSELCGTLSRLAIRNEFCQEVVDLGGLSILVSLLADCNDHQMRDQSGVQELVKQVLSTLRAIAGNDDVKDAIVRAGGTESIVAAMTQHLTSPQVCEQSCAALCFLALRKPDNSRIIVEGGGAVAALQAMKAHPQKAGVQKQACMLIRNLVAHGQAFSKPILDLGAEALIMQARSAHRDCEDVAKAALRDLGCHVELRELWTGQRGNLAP
inactive: ibrutinib 0.023 | [1] 0.005 | ralimetinib 0.007 | [2] -0.005 | [3] 0.002 | [4] -0.013 | [5] 0.001 | [6] -0.011 | [7] 0.016 | [8] 0 | vemurafenib -0.053 | [9] 0.02 | barasertib 0.071 | [10] -0.136 | volasertib -0.056 | [11] 0.019 | [12] 0.002 | [13] -0.035 | saracatinib 0.013 | sotrastaurin 0.019

ARHGAP25 isoform 4 (UniProt P42331)
inactive: ibrutinib 0.016 | [1] 0.036 | ralimetinib 0.026 | [2] -0.003 | [3] -0.026 | [4] 0.064 | [5] -0.014 | [6] 0.117 | [7] 0.059 | [8] -0.006 | vemurafenib 0.021 | [9] 0.049 | barasertib 0.081 | [10] -0.045 | volasertib -0.029 | [11] -0.032 | [12] -0.012 | [13] 0.019 | saracatinib -0.034 | sotrastaurin 0.043

AKT1 (UniProt P31749)
inactive: ibrutinib 0.028 | [1] 0.013 | ralimetinib 0.005 | [2] -0.023 | [3] 0.009 | [4] 0.003 | [5] -0.009 | [6] 0 | [7] -0.006 | [8] 0.019 | vemurafenib 0.071 | [9] 0.011 | barasertib -0.023 | [10] -0.019 | volasertib -0.026 | [11] -0.031 | [12] -0.068 | [13] 0.055 | saracatinib 0.055 | sotrastaurin 0.051

ARL15 (UniProt Q9NXU5)
active: [12] 0.765
inactive: ibrutinib -0.015 | [1] 0.048 | ralimetinib -0.012 | [2] -0.05 | [3] 0.015 | [4] 0.005 | [5] 0.005 | [6] 0.001 | [7] 0.033 | [8] -0.005 | vemurafenib -0.057 | [9] -0.019 | barasertib 0.002 | [10] -0.082 | volasertib -0.009 | [11] 0.035 | [13] -0.119 | saracatinib -0.01 | sotrastaurin 0.049
